Data as given in PMC4336329 (PLoS ONE, 2015).
Among all 310,000 compounds or so, about 14,000 (4.5%) showed an effect of 50% or more. The effect is printed as a negative number. Shown is part of a subset that was picked to be rich in strong results.

Molecular target: human ether-à-go-go-related gene (hERG) potassium channel (human, UniProt Q12809)
Assay: primary screen, population patch clamp on CHO cells stably expressing hERG; higher = less effect of the substance
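Further: peak tail current of the secondary pulse compared with the same well before compound.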

human ether-à-go-go-related gene (hERG) potassium channel, sequence (Q12809 whole entry, looked up): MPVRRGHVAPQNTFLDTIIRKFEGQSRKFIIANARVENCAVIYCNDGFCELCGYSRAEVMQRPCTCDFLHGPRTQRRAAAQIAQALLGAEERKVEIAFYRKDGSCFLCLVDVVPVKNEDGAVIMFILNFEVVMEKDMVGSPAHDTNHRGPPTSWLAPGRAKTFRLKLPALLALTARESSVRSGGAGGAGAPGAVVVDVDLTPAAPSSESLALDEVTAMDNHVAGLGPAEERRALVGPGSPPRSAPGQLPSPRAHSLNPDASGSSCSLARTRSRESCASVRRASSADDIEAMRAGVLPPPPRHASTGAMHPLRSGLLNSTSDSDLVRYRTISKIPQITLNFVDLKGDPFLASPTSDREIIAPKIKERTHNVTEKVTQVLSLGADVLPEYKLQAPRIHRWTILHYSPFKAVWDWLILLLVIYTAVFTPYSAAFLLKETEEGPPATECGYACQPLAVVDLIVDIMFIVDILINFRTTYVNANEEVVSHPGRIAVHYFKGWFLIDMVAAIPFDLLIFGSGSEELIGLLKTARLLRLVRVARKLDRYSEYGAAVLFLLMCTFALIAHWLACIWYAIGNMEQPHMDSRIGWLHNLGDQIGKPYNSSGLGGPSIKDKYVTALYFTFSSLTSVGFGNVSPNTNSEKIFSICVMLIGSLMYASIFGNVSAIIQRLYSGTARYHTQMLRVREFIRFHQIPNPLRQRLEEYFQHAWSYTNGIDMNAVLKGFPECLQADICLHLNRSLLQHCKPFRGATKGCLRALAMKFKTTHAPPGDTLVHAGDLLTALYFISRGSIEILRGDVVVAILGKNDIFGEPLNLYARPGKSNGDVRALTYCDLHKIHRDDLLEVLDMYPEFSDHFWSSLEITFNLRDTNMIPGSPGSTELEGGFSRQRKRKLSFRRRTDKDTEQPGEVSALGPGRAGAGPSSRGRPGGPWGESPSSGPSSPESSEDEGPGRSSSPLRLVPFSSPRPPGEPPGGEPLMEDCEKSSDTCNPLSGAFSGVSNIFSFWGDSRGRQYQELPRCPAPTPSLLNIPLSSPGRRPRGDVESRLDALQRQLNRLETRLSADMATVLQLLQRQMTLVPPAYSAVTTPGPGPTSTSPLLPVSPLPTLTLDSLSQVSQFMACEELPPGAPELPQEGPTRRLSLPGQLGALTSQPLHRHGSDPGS

Structure (SMILES) | hERG current change (%, negative = inhibition) at 10uM
CCCCCC(=O)Nc1ccc(N2CCN(C(=O)CCC)CC2)cc1 | -32.8%
Cc1c(S(=O)(=O)NCCc2ccccc2)c(=O)n(C)c(=O)n1C | -1.25%
Cc1cc(C)c(CN2CCN(C(=O)Cn3ccc(NC(=O)OCc4ccccc4)nc3=O)CC2)c(C)c1 | -5.55%
CN1CCN(C(=O)/C(=C/c2ccc(N(C)C)cc2)NC(=O)c2ccccc2)CC1 | -17.5%
CC(CC(=O)Nc1ccc(S(=O)(=O)Nc2ncccn2)cc1)c1ccccc1 (centres unmarked) | 6.78%
COC(=O)c1cc(N2CCNCC2)nc2ccccc12.Cl | -17%
O=C(NCc1cccc(C(F)(F)F)c1)c1ccc(=O)[nH]c1 | 22.5%
NNC(=O)CNS(=O)(=O)c1ccc([N+](=O)[O-])cc1 | 17.4%
COC(=O)C1N2C(=O)[C@@H](NC(=O)COc3ccccc3)[C@H]2SC1(C)C (some centres unmarked) | -4.31%
Cl.O=C(CN1CCCC1)Nc1ccc2c(c1)CCC2 | -1.69%
Cc1cc(Cl)ccc1NC(=O)CSc1nnc(-c2ccncc2)n1Cc1ccco1 | -52.8%
COCCN=C1NN=C(c2ccc(C)c([N+](=O)[O-])c2)CS1 | 11.7%
CCN(CC(=O)NCc1ccc(Cl)cc1)C(=O)C(C)Sc1ccccc1 (centres unmarked) | -33.8%
O=C(Nc1ccc(S(=O)(=O)N2CCOCC2)cc1)c1ccccc1F | 6.32%
Cc1ccc(NC(=O)NCC2CCN(Cc3cc(C)ccc3Cl)CC2)c(C)c1 | -58.3%
CN(C)CCCn1c2c(c(SCC(=O)Nc3cccc4ccccc34)nc1=O)CCCC2 | -45.6%
COC(=O)c1sccc1NC(=O)c1cc(-c2ccc(C)cc2C)nc2ccccc12 | 6.94%
COc1ccc(NC(=O)C(CC(=O)O)Cc2ccc(Cl)cc2)cc1 (centres unmarked) | 11.9%
NC(=O)c1ccccc1OCC(=O)Nc1ccc2c(c1)CCC2 | 5.27%
Cc1cccc(OC(C)C(=O)Nc2nccs2)c1 (centres unmarked) | 8.8%
O[C@H]1c2ccccc2[C@H](Cc2cncs2)[C@@H]1Br | 0.746%

Structure (SMILES) | hERG current change (%, negative = inhibition) at 10uM
COc1ccc(CNCCC(c2ccc(OC(C)C)cc2)C(C)C)cc1OC (centres unmarked) | -74.5%
Cc1cc(C)cc(N(C(=O)c2snc(C(N)=O)c2N)C(C(=O)NCC2CCCO2)c2cccs2)c1 (centres unmarked) | -18.7%
COc1ccc(S(=O)(=O)N(CC(=O)Nc2ccccc2C(=O)N2CCOCC2)c2ccc(F)cc2)cc1 | -57%
Cc1ccc(CCN2CC(C(=O)NCc3ccc4c(c3)OCO4)CC2=O)cc1 (centres unmarked) | -37.2%
Cc1ccc(CNC(=O)C2CCC(=O)N(CCc3ccc(Cl)cc3)C2)cc1 (centres unmarked) | -40.2%
C/C=C/C=C/C(=O)N1CC2(CC(c3cccc(NC(=O)/C=C/C)c3)=NO2)C[C@@H]1C(N)=O (some centres unmarked) | 2.75%
CNC(=O)c1ccccc1S(=O)c1ccccc1C#N (centres unmarked) | 2.49%
OCC[C@H]1C[C@H](O)[C@@H](O)[C@@]2(CCc3ccccc3CO2)O1 | 7.83%
CCc1cc2c(=O)n(Cc3ccco3)c(SCC(=O)NCC3CCCO3)nc2s1 (centres unmarked) | -70.2%
CCN(CC)c1ccc(CN2CCC(C(=O)NCc3ccc(C)cc3)CC2)cc1.O=C(O)C(=O)O | -65.3%
Cc1oc(-c2cccc(Cl)c2)nc1CN1CCC(C(=O)NCCCN2CC(C)CC(C)C2)CC1 (centres unmarked) | -21.4%
Cc1ccc(-n2[nH]c(C)c(C=Nc3cc(C)ccn3)c2=O)cc1 | -1.12%
CN1C[C@@H]2C(c3ccc(Cl)nc3)C3(c4ccccc4)CC2(C3)[C@H]1c1ccccc1 (some centres unmarked) | -43.1%
O=C1C=C(c2ccc(-c3ccccc3)cc2)C[C@@H](c2ccc3c(c2)OCO3)C1 | 7.88%
Cc1ccc(C)c(NC(=O)CN2C(=O)CNC2=O)c1 | 0.955%
OCC1CCN(Cc2cn(Cc3ccccc3)nc2-c2cc3ccccc3o2)CC1 | -67%
C=CCC(=O)NC1CCCc2c1cnn2-c1cc(F)cc(F)c1 (centres unmarked) | -75.7%
COc1ccc(CN2CCN(C(=O)C3CCC(CNS(=O)(=O)c4ccc(C)cc4)CC3)CC2)c(OC)c1OC (centres unmarked) | -27.5%
COc1cc(/C=N/NC(=O)COc2ccccc2C)ccc1OC(=O)c1cccs1 | -0.671%
Cc1cc2oc(C(=O)N3CCN(CCc4ccccn4)CC3)c(C)c2cc1C | -21.2%
CS(=O)(=O)O.Cc1c(O)cccc1C(=O)N[C@@H](CSc1ccccc1)[C@H](O)CN1C[C@H]2CCCC[C@H]2C[C@H]1C(=O)NC(C)(C)C | -4.69%

Structure (SMILES) | hERG current change (%, negative = inhibition) at 10uM
CC(C)Oc1ccc(CNC2CCOC(C)(C)C2)cc1 (centres unmarked) | 18%
O=C(C1=COCCO1)N1CCN(C(c2ccccc2)c2ccccc2)CC1 | -7.48%
COc1cccc(N=Nc2c(N)[nH]n3c(=O)c4c(nc23)CCCC4)c1 | 12.2%
N=c1c(C(=O)NCCc2ccccc2)cc2c(=O)n3ccccc3nc2n1Cc1ccco1 | -77.9%
CCC(=NCCCN1CCOCC1)c1c(O)n(-c2ccccc2C)c(=O)[nH]c1=O | 8.28%
O=C(NC(=S)NCC1CCCO1)c1cccc([N+](=O)[O-])c1 (centres unmarked) | 2.05%
Cc1nc2ccccc2c(=O)n1Cc1ccco1 | -7.41%
O=c1[nH]c(=O)n(Cc2ccc(F)cc2)c(O)c1C=NCC1CCCO1 (centres unmarked) | -13%
COc1ccc(N2CCN(C(=O)c3ccc(CS(=O)(=O)c4ccc(OC)cc4)o3)CC2)cc1 | -64.7%
CNCc1c(OCc2ccccc2F)ccc2ccccc12.Cl | -63.5%
Cc1ccc(-c2csc(NC(=O)CSc3nc4ccccc4c(=O)n3CCCN(C)C)n2)cc1 | -35.2%
CC1CC1C(=O)OCC(=O)Nc1ccccc1Oc1ccccc1 (centres unmarked) | 13.9%
NC(=O)c1cc(S(=O)(=O)Nc2ccccc2)cs1 | 1.39%
CC1Oc2ccccc2N(CC(=O)NCc2ccccc2)C1=O (centres unmarked) | 6.53%
CN(C)S(=O)(=O)N1CCN(C(=O)c2ccccc2)CC1 | 8.25%
COc1cc(NC(=O)c2ccc(C)cc2)ccc1NC(=O)c1cc2ccccc2o1 | 15.2%
CC(c1nccs1)N(C)C(=O)c1ccc(OC2CCN(CCc3ccccc3)CC2)cc1 (centres unmarked) | -51.4%
O=C(CCOc1ccccc1)Nc1ccnn1C1CCN(Cc2ccc(CO)o2)CC1 | 6.52%
COc1ccc(/C=N/n2cnnc2SCc2ccccc2)cc1 | -2.99%
Cc1nc(-c2ccccc2)nn1-c1ccc([N+](=O)[O-])cc1 | -26.2%
